Data published in the supplement of paper PMC11732987, “Enantioselective OTUD7B fragment discovery through chemoproteomics screening and high-throughput optimisation” (Communications Chemistry, 2025).

What was measured:
Assay in all cases: log2 ratio of Biotin-Ahx-Ub-VS probe labelling (fragment/DMSO); higher = less target engagement (more negative = stronger competition), active = hit call of the paper (q ≤ 0.05, log2 ratio ≤ -1)
Conditions in all cases: compound concentration: 200 uM; treatment time: 3 h
[1] = molecular target: T1, USP42 (UniProt Q9H9J4)
T1 sequence (whole entry): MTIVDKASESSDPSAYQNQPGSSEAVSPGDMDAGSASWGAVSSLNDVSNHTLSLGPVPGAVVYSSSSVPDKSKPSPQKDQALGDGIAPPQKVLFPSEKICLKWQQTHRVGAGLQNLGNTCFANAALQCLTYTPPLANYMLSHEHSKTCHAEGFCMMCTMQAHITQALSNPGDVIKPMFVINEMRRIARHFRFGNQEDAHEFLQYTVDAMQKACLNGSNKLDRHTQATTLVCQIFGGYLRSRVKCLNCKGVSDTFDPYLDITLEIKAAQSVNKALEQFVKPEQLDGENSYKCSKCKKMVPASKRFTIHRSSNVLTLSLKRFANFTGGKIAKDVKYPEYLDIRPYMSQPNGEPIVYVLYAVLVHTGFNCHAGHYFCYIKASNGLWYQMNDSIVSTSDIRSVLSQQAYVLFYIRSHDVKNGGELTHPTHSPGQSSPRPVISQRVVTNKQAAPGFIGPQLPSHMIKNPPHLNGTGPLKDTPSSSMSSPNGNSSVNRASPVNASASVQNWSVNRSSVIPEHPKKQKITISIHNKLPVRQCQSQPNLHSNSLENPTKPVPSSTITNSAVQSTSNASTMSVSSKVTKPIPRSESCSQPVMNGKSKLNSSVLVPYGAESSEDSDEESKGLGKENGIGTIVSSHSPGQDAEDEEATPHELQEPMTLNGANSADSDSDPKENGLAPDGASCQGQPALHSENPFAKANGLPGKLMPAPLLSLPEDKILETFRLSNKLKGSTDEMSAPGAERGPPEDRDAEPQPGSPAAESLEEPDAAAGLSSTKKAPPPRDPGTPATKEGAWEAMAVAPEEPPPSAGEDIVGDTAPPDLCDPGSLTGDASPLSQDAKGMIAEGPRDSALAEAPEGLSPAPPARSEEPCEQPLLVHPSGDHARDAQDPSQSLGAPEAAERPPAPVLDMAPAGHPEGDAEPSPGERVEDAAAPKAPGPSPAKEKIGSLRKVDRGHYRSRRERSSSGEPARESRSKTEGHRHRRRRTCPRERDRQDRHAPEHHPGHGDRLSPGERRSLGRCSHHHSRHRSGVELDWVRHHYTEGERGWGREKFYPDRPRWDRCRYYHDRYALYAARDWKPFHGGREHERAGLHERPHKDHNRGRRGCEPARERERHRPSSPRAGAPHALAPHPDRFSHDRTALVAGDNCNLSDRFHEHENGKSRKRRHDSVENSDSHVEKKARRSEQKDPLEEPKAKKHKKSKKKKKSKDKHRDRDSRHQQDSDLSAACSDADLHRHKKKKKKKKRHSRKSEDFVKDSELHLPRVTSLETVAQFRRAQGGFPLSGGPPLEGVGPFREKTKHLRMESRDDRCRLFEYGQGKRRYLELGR
Procedure, shortened: (§1)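 Using Biotin-Ahx-Ub-VS at 0.5 µM final for 1 h, DUBs were labelled in HEK293T lysate (495 µg per sample) that had first been treated in triplicate with fragment at 200 µM or vehicle for 3 h. NeutrAvidin enrichment, LysC and trypsin digestion and diaPASEF LC-MS/MS followed. Spectronaut label-free quantities were global-median-normalised. Values are average log2 fragment/vehicle ratios by unpaired t-test, using proteins with ≥2 unique peptides.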

[2] = molecular target: USP46 (UniProt P62068)
Chain of USP46 (P62068 whole entry): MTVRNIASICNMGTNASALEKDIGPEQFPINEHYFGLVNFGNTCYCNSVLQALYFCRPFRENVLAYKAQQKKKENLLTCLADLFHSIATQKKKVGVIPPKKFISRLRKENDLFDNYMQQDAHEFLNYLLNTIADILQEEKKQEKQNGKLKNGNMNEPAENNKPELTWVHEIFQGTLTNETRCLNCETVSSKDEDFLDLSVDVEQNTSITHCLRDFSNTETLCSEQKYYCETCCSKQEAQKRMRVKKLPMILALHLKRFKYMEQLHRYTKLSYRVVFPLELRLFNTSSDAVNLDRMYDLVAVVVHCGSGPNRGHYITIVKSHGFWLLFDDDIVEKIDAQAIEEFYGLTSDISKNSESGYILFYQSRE
Procedure, shortened: as §1

[3] = molecular target: T2, USP47 (UniProt Q96K76)
T2 sequence (whole entry): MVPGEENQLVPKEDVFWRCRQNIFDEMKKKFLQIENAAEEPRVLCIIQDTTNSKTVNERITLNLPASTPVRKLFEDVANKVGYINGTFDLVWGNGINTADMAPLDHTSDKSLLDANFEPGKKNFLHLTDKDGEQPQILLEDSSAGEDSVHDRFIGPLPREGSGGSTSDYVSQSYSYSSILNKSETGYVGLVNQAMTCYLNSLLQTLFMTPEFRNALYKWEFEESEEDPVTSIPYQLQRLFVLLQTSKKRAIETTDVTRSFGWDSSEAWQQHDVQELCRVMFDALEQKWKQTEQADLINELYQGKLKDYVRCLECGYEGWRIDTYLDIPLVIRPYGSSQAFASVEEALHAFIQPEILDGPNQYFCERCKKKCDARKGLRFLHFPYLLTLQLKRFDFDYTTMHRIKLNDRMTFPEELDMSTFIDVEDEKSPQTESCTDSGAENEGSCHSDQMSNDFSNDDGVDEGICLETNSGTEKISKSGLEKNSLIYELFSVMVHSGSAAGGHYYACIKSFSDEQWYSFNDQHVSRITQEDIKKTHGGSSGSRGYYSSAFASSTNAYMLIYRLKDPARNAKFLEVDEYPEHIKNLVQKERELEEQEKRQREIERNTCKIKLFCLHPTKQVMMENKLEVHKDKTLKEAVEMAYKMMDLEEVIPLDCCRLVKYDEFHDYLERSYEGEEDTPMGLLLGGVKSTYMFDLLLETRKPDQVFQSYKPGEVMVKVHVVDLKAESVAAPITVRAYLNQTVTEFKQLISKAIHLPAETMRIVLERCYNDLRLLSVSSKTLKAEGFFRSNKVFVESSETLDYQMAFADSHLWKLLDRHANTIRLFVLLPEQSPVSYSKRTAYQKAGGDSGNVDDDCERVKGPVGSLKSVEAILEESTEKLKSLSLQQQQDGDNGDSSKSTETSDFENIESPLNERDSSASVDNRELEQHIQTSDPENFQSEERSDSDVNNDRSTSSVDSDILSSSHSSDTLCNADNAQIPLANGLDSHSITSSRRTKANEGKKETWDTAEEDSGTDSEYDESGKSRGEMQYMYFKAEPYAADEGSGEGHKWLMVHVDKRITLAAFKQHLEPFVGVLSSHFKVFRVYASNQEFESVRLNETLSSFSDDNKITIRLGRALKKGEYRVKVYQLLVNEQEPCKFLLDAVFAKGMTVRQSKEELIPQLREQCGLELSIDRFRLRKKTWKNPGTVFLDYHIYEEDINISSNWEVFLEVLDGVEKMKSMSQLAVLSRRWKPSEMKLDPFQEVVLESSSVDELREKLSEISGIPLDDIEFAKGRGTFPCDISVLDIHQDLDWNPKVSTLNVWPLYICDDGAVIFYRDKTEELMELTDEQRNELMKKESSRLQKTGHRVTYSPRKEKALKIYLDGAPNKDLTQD
Procedure, shortened: as §1

[4] = molecular target: T3, USP48 (UniProt Q86UV5)
T3 sequence (whole entry): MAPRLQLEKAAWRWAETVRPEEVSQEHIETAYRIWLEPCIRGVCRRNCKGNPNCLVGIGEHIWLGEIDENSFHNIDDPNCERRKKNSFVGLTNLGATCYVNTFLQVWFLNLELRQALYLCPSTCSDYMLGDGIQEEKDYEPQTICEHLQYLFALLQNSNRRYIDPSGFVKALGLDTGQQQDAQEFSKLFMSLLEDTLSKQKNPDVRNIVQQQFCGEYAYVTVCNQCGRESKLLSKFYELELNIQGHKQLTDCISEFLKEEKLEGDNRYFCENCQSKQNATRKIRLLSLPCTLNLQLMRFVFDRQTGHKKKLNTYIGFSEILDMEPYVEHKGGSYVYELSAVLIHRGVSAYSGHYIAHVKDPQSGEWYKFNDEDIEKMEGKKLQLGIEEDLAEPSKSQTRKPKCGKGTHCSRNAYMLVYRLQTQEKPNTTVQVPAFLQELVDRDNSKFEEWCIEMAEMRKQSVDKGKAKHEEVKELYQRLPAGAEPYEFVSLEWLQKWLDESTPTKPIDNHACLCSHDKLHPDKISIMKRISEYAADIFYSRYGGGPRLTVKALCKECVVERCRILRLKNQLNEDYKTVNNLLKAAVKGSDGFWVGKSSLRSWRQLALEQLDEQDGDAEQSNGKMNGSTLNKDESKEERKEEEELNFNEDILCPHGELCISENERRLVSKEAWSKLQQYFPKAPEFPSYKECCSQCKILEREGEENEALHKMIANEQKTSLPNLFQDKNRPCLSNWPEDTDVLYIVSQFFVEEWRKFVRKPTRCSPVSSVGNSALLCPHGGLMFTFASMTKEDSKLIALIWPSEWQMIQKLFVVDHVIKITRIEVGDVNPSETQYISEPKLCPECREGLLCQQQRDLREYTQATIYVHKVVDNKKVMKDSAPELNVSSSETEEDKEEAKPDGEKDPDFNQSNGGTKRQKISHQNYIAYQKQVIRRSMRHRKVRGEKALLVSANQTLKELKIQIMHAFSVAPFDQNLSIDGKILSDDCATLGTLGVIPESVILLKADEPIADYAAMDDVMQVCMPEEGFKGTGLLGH
Procedure, shortened: as §1

[5] = molecular target: T4, USP5 (UniProt P45974)
T4 sequence (whole entry): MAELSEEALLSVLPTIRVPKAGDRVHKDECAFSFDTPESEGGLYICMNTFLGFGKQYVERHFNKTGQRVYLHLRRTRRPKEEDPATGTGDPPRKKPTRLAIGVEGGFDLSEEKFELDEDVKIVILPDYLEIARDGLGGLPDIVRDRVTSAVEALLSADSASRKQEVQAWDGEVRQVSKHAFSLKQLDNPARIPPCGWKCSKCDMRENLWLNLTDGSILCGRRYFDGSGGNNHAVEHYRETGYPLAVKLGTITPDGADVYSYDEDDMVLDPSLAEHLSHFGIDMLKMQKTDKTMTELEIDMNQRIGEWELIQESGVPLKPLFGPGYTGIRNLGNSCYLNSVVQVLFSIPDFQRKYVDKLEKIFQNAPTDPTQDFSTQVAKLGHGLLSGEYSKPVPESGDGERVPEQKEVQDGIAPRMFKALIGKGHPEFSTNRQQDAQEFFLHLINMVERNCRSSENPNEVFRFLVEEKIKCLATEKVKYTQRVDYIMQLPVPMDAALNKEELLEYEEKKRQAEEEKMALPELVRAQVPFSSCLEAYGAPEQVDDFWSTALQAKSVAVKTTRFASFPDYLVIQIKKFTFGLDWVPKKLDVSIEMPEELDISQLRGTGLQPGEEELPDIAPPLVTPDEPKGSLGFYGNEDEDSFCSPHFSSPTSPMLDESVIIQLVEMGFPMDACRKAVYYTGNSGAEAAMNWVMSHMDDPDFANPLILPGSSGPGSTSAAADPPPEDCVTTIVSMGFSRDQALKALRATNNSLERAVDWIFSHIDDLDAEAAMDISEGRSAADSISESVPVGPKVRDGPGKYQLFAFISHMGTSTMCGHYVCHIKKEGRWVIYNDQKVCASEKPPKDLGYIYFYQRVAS
Procedure, shortened: as §1

[6] = molecular target: USP54 (UniProt Q70EL1)
Chain of USP54 (Q70EL1 whole entry): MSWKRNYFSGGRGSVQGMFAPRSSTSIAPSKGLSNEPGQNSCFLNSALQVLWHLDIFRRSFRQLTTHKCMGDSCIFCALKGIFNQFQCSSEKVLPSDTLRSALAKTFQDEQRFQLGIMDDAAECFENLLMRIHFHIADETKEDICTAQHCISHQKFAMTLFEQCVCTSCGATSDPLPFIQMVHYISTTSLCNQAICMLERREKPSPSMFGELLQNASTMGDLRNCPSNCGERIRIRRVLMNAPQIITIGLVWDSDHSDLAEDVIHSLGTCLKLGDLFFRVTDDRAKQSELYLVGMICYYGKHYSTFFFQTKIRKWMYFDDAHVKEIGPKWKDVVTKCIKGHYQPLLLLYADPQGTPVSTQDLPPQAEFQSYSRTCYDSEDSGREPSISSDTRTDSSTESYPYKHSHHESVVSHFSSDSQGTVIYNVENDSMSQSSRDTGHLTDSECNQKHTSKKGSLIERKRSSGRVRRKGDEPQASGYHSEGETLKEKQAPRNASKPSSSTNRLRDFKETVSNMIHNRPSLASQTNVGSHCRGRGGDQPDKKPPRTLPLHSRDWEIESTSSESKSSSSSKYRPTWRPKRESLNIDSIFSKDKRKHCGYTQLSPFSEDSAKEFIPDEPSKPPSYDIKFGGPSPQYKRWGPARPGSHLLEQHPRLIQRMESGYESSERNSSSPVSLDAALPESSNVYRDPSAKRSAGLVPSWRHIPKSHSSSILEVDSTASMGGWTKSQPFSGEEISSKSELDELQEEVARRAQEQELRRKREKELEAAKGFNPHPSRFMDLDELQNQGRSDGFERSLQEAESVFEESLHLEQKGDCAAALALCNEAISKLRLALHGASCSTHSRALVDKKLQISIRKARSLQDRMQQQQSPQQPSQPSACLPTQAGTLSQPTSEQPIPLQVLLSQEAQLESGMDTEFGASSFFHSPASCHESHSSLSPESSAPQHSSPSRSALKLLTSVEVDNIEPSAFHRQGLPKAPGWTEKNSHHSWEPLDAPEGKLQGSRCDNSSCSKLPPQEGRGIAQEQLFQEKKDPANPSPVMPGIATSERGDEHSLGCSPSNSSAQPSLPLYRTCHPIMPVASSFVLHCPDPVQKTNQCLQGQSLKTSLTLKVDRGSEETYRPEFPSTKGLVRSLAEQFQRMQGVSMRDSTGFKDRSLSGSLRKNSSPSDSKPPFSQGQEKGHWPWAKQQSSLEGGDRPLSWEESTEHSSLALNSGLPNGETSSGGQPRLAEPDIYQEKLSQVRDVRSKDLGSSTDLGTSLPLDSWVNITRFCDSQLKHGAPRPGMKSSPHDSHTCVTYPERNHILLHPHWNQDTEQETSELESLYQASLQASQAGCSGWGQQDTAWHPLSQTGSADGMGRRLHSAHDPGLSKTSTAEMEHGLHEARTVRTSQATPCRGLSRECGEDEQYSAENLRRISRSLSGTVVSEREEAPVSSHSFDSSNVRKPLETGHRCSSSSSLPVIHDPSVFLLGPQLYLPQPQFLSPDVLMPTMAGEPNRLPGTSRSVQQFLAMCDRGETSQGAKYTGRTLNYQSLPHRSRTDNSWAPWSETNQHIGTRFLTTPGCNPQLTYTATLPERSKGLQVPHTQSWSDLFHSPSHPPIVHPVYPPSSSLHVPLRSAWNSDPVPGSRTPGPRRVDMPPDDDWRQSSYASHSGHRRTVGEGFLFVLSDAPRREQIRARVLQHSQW
Procedure, shortened: as §1

[7] = molecular target: USP7 (UniProt Q93009)
Chain of USP7 (Q93009 whole entry, looked up): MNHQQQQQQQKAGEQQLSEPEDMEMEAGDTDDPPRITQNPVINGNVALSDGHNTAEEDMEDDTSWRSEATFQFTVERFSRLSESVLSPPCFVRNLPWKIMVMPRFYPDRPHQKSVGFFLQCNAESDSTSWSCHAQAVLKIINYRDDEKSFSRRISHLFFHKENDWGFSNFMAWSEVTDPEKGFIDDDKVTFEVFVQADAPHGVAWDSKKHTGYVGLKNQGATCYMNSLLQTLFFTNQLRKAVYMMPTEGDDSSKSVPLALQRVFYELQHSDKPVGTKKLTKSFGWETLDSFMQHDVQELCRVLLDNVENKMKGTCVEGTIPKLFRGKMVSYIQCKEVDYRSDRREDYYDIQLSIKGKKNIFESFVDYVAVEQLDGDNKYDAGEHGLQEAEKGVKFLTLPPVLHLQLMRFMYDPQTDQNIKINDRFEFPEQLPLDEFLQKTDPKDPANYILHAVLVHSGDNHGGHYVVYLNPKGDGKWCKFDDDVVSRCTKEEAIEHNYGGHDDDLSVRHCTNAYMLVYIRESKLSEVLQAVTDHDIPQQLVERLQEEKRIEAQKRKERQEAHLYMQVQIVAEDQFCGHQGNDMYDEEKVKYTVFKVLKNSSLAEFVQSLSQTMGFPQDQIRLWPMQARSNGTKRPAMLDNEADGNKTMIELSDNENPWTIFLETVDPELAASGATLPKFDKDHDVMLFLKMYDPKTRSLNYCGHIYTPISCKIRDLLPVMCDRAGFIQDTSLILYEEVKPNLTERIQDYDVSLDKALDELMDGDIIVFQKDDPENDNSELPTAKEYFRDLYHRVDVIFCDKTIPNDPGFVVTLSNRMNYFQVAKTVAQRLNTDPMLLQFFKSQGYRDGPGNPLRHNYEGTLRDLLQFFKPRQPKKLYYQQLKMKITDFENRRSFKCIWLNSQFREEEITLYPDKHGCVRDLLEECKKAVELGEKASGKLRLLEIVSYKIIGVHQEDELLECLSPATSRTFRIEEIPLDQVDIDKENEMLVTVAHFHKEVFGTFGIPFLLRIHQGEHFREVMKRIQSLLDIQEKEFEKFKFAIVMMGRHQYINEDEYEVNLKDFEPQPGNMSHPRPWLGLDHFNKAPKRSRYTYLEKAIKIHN
Procedure, shortened: as §1

[8] = molecular target: T5, USP8 (UniProt P40818)
T5 sequence (whole entry): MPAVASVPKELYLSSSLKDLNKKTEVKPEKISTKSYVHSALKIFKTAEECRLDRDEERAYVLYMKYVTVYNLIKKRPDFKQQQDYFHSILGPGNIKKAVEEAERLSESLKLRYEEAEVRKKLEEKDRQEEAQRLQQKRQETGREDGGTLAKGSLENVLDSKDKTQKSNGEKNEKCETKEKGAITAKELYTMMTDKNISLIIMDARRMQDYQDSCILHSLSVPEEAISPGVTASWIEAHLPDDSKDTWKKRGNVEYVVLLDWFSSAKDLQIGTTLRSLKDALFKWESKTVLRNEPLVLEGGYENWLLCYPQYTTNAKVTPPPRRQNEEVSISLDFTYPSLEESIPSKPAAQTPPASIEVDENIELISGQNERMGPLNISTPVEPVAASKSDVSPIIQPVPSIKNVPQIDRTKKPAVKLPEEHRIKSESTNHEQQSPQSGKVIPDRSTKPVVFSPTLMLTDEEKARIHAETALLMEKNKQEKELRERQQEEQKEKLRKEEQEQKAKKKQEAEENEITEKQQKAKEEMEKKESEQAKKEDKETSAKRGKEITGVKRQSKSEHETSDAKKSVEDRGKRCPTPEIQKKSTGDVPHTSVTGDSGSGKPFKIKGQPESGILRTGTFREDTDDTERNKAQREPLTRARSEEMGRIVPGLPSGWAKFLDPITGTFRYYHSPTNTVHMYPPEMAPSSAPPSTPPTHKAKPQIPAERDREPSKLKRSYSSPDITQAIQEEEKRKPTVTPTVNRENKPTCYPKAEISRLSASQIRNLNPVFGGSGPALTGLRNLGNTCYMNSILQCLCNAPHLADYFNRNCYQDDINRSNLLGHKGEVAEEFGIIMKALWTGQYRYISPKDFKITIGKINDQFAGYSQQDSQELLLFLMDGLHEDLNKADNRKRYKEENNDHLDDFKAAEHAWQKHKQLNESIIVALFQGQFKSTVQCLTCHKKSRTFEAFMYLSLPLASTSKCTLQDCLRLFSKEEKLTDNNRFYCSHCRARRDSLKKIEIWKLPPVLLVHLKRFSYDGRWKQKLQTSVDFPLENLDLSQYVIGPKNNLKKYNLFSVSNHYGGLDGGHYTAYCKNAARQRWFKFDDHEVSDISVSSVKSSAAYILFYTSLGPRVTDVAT
Procedure, shortened: as §1

[9] = molecular target: USP9X (UniProt Q93008)
Procedure, shortened: as §1

[10] = molecular target: UniProt O00487
Chain of UniProt O00487 (O00487 whole entry): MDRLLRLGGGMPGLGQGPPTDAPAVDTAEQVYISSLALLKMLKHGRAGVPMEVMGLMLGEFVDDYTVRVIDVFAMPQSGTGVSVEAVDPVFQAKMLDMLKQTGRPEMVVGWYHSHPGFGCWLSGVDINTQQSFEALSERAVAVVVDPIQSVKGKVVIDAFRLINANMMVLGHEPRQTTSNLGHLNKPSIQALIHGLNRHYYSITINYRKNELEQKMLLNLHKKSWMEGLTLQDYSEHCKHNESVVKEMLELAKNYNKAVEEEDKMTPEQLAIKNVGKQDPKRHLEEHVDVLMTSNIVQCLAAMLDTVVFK
Procedure, shortened: as §1

Measured: log2 ratio of Biotin-Ahx-Ub-VS probe labelling

O=C(CCl)N1CCC(c2nc3ccccc3o2)CC1
inactive: [1] -0.0372 | [2] -0.0557 | [3] -0.397 | [4] -0.598 | [5] 0.186 | [6] 0.726 | [7] -0.746 | [8] -0.0637 | [9] -0.351 | [10] -0.154

CN(Cc1nc2ccccc2[nH]1)C(=O)CCl.Cl
active: [4] -1.14 | [7] -1.36
inactive: [1] 0.698 | [2] -0.254 | [3] -0.178 | [5] 0.118 | [6] -0.517 | [8] -0.0998 | [9] -0.057 | [10] -0.00224

O=C(CCl)N1CCN(C(=O)Nc2ccccc2)CC1
inactive: [1] 0.532 | [2] -0.0442 | [3] -0.216 | [4] -0.158 | [5] 0.398 | [6] 0.404 | [7] -0.132 | [8] 0.0931 | [9] 0.0323 | [10] -0.0538
